SMILES strings stand for the structures. Records with an inconclusive call do not appear. Entries that show only a call come without a potency. Activity calls are given as the source filed them. The call rests on the fitted dose curve; in most records, active means well fitted activation curve with a large enough effect; inconclusive means small, poorly fitted or top-dose-only effect; inactive means flat fitted curve, though single readings scatter.

The test can be described thus: qHTS for Activators of Parkin Expression: LOPAC Validation Assay (NLuc Reporter) (AID 720572). Particulars: Parkin promoter NanoLuc reporter cells, luminescence; series mostly up to 46.1 µM. Summed up:
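Compound effects on Parkin promoter activity were measured as NanoLuc luminescence after 24 h at 37 C. The neuronal reporter line also carried FLuc, which was read first. LOPAC compounds were tested at 7 concentrations, with normalization to DMSO (0%) and positive control (100%).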
(Quantitative high-throughput screening tests each substance at several concentrations.)
Take `C[N+]1(C)C2CCC1CC(OC(=O)c1c[nH]c3ccccc13)C2` (stereo not given): the Potency result is “inactive”.

Turning to `O=[N+]([O-])/C=C/c1ccc2c(c1)OCO2`, the Potency entry was “inactive”.

For the molecule `CCNC(=O)[C@H]1O[C@@H](n2cnc3c(N)ncnc32)[C@H](O)[C@@H]1O`, the Potency result was “inactive”.

Take `CCCN1CCc2cc(O)cc3c2[C@H]1Cc1ccc(O)c(O)c1-3`: the Potency entry was “inactive”.

As to `NC(Cc1cc(O)c(O)cc1O)C(=O)O` (stereo not given), the Potency result is “inactive”.

As for `NC(=O)c1cc(N2CC2)c([N+](=O)[O-])cc1[N+](=O)[O-]`, the Potency result was “inactive”.

As to `C=CCN1CC[C@]23c4c5ccc(O)c4O[C@H]2/C(=N/NC(=O)c2ccccc2)CC[C@@]3(O)[C@H]1C5`, the Potency entry was “inactive”.

For `N[C@@H](Cn1oc(=O)[nH]c1=O)C(=O)O`, the Potency result was “inactive”.

For the molecule `CCCCCCC(C)(C)c1ccc([C@@H]2C[C@H](O)CC[C@H]2CCCO)c(O)c1`, the Potency entry was “inactive”.

For the molecule `C[C@@H]1O[C@@H](O[C@H]2C[C@@H](O)[C@]3(CO)[C@@H]4C(CC[C@]3(O)C2)[C@@]2(O)CC[C@H]([C@@H]3COC(=O)C3)[C@@]2(C)C[C@H]4O)[C@H](O)[C@H](O)[C@H]1O` (stereo not given in full), the Potency entry is “inactive”.

For the molecule `CC(N)[C@H](O)c1ccc(O)c(O)c1` (stereo not given in full), the Potency result was “inactive”.

Regarding `CC(N)Cc1c[nH]c2ccc(OCc3cccs3)cc12` (stereo not given), the Potency result was “inactive”.

For the molecule `COc1ccc(OC)c(C(O)C(C)N)c1` (stereo not given), the Potency result was “inactive”.

For `C[Se]C[C@H](N)C(=O)O`, the Potency entry was “inactive”.

Take `C[N+](C)(C)CC#CCN1CCCC1=O`: the Potency result was “inactive”.

Take `O=S1(=O)N(CCN2CC=C(c3c[nH]c4cc(F)ccc34)CC2)c2cccc3c2N1CCC3`: the Potency result is “inactive”.

On to `NCC(O)c1cc(O)c(O)cc1F` (stereo not given), for which the Potency entry is “inactive”.

As for `O=[N+]([O-])c1ccc2nc(N3CCNCC3)ccc2c1`, the Potency result was “inactive”.

Regarding `CC(N)c1cccc(Cl)c1Cl` (stereo not given), the Potency result was “inactive”.

Regarding `N#CCCN`, the Potency entry was “inactive”.

Take `CN1CCc2cc(O)cc3c2[C@H]1Cc1ccc(O)c(O)c1-3`: the Potency result is “inactive”.

Consider `C[N+](C)(C)CCOC(=O)CBr`, for which the Potency entry was “inactive”.

On to `Clc1ccc(N2CC3CCC(C2)N3)nn1`, for which the Potency entry was “inactive”.

As for `CC(N)Cc1c[nH]c2ccc(O)cc12` (stereo not given), the Potency result is “inactive”.

In the case of `CC(=O)NBr`, the Potency entry was “inactive”.

On to `N=C(N)c1ccc(CS(=O)(=O)F)cc1`, for which the Potency entry is “inactive”.

Consider `OCc1cnc[nH]1`, for which the Potency result was “inactive”.

`NCCc1c[nH]c2ccc(C(N)=O)cc12`: the Potency result is “inactive”.

With `CCCN1CC[C@@H]2c3cc(O)ccc3CC[C@@H]21`, the Potency entry is “inactive”.

For `CCCN(CCC)[C@H]1CCc2c(F)ccc(O)c2C1`, the Potency result is “inactive”.

As for `CCN(CCCl)Cc1ccccc1Br`, the Potency entry was “inactive”.

Regarding `Cc1cc([C@@H]2CCCN2C)on1`, the Potency result was “inactive”.

For `CCCN(CCC)CCc1ccc(O)c(O)c1`, the Potency result is “inactive”.

On to `COc1ccc2c(c1)c(CCN1CCOCC1)c(C)n2C(=O)c1cccc(Cl)c1Cl`, for which the Potency result is “inactive”.

As for `C=CCN1CCc2cccc3c2[C@H]1Cc1ccc(O)c(O)c1-3`, the Potency entry is “inactive”.

These data come from PubChem BioAssay (NCATS).
